# Laboratory results reported in PubChem BioAssay (EPA / NIEHS).
# Results filed as inconclusive are left out. Calls of active or inactive are those of the source. How the source made its calls: active means hit-call score of the fitted dose curve at least 0.9, where 1 is the maximum; inconclusive means response in the unintended direction; inactive means score below 0.9.
# Assays:
# [1] = molecular target: human Sirtuin 3 (SIRT3), SIRT3 (gene 23410) (UniProt Q9NTG7); assay: NVS_ENZ_hSIRT3: NovaScreen (NVS) Enzymatic Assay for human Sirtuin 3 (SIRT3) (AID 2283222)
# In short: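 Cell-free enzyme assay with recombinant protein and fluorescent substrate, product separated by electrophoretic mobility shift; read 1 hour after dosing. Screened in duplicate at 25 uM, then singleton concentration-response up to 50 uM; loss of signal versus DMSO.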
# [2] = molecular target: human Tropomyosin Receptor Kinase A (TRKA), NTRK1 (gene 4914) (UniProt P04629); assay: NVS_ENZ_hTrkA: NovaScreen (NVS) Enzymatic Assay for human Tropomyosin Receptor Kinase A (TRKA) (AID 2283224)
# In short: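 Recombinant human TrkA activity read after 1 h by fluorescence with electrophoretic mobility shift separating substrate and product. Primary screen in duplicate at 25 uM; actives were rerun in concentration-response up to 50 uM. Loss of signal versus DMSO.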
# [3] = molecular target: human Vascular Endothelial Growth Factor Receptor 1 (VEGFR1), FLT1 (gene 2321) (UniProt P17948); assay: NVS_ENZ_hVEGFR1: NovaScreen (NVS) Enzymatic Assay for human Vascular Endothelial Growth Factor Receptor 1 (VEGFR1) (AID 2283226)
# In short: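 Cell-free assay of recombinant human VEGFR1 kinase with substrate, measured 1 h after dosing; fluorescence with electrophoretic mobility-shift separation of substrate and product, referenced to DMSO; primary screen at 25 uM in duplicate, actives then run in concentration series.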
# [4] = molecular target: rat Acetylcholinesterase (AChE), Ache (gene 83817) (UniProt P37136); assay: NVS_ENZ_rAChE: NovaScreen (NVS) Enzymatic Assay for rat Acetylcholinesterase (AChE) (AID 2283233)
# In short: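 Rat brain membrane acetylcholinesterase activity measured colorimetrically 0.33 h after compound addition, loss of signal relative to DMSO. Primary screen in duplicate at 25 uM; actives re-run as concentration-response with 50 uM top concentration.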
# human Tropomyosin Receptor Kinase A (TRKA), NTRK1 (gene 4914), sequence (P04629 whole entry, looked up): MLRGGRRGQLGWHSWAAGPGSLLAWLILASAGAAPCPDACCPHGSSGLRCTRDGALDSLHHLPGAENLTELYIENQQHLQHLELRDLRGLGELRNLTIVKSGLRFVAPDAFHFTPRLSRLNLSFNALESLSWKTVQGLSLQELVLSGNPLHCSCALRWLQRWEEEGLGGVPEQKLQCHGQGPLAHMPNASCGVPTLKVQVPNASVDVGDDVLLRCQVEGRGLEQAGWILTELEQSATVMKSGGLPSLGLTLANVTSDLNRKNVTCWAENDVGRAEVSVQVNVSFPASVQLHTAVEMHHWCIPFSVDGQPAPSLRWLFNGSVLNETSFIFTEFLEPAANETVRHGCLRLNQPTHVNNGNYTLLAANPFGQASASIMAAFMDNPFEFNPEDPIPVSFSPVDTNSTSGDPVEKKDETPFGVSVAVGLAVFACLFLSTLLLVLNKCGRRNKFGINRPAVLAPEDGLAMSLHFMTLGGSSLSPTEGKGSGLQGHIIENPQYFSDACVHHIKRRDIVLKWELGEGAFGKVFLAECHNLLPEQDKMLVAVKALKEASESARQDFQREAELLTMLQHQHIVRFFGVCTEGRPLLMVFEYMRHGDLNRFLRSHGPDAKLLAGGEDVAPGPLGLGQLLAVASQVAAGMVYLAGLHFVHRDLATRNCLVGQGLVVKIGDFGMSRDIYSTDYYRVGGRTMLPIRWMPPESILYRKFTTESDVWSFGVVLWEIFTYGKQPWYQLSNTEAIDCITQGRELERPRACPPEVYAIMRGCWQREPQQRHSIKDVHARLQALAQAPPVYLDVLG
# human Vascular Endothelial Growth Factor Receptor 1 (VEGFR1), FLT1 (gene 2321), sequence (P17948 whole entry, looked up): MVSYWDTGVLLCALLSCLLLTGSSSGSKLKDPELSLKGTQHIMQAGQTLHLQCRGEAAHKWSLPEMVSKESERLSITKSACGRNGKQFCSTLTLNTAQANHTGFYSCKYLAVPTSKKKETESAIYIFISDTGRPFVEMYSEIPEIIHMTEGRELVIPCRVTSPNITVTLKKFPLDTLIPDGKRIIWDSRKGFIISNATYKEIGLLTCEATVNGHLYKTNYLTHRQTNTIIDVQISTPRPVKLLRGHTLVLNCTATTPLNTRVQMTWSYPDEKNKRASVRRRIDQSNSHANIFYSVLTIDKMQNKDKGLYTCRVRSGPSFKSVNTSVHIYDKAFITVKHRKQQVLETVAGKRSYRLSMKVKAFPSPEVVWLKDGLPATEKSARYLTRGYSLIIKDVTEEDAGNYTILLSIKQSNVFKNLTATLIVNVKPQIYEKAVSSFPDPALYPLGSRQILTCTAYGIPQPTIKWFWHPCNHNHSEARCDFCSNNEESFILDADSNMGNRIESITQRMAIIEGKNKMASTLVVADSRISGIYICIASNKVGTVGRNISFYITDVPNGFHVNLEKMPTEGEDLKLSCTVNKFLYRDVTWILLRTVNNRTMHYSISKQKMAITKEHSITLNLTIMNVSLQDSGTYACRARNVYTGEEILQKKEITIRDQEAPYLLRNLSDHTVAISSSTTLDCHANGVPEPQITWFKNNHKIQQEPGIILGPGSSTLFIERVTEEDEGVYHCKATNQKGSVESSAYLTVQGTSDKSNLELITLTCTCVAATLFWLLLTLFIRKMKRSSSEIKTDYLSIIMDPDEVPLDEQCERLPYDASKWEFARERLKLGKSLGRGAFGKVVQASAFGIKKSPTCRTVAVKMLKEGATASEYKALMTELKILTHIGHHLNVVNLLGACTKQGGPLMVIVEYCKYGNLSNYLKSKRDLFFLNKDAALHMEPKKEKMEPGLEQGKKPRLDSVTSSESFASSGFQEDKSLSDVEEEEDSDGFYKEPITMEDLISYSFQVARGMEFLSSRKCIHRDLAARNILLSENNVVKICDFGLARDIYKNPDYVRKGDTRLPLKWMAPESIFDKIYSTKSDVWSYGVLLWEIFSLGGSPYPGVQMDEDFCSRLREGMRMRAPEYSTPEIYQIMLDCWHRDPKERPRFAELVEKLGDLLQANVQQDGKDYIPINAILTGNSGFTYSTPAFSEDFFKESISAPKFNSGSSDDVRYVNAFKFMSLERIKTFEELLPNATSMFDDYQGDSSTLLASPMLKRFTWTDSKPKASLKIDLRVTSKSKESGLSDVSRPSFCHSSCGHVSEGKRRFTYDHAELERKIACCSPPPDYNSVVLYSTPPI
# rat Acetylcholinesterase (AChE), Ache (gene 83817), sequence (P37136 whole entry, looked up): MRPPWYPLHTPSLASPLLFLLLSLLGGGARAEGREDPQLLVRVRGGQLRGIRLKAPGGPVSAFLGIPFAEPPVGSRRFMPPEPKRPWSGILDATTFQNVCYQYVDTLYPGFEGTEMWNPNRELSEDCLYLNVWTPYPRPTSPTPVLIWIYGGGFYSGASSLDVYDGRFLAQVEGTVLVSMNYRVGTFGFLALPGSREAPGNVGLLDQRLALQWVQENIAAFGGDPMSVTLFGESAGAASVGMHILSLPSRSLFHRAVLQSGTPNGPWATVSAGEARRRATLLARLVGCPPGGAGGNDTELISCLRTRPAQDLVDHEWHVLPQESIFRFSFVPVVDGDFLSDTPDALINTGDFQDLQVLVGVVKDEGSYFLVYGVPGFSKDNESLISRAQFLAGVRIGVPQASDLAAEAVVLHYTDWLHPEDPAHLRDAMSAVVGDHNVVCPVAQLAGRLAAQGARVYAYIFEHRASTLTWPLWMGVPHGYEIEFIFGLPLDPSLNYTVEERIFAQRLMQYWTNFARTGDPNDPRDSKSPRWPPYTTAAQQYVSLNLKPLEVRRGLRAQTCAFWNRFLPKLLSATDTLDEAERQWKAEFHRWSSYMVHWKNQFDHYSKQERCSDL
# human Sirtuin 3 (SIRT3), SIRT3 (gene 23410), sequence (Q9NTG7 whole entry, looked up): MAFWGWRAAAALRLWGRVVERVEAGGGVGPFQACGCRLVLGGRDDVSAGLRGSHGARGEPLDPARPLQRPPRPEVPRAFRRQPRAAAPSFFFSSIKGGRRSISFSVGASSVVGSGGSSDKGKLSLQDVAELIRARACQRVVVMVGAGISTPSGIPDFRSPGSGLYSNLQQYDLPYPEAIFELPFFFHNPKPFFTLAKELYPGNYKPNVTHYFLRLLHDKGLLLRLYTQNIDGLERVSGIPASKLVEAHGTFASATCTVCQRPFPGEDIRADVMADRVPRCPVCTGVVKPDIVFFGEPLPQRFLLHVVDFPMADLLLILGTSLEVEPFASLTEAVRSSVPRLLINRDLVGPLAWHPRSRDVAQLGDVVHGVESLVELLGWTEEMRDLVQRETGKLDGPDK
compound,measurement,setting,value
CSC(C)(C)C=NO,outcome,[1],inactive
O=[N+]([O-])c1ccccc1,outcome,[2],inactive
ClC1=C(Cl)C2(Cl)C3C(Cl)C(Cl)CC3C1(Cl)C2(Cl)Cl (configuration not stated),outcome,[2],inactive
CC(C)(C)c1ccc(O)cc1,outcome,[3],inactive
Cc1ccc2c(c1N)C(=O)c1ccccc1C2=O,AC50,[3],25 µM (active)
Nc1cc2c3c(c1)C(c1ccccc1)=N[C@@H](NC(=O)c1cccnc1)C(=O)N3CC2,outcome,[4],inactive
CCCCN(CCCC)SN(C)C(=O)Oc1cccc2c1OC(C)(C)C2,AC50,[4],1.13 µM (active)
